Laboratory results from PubChem BioAssay AID651599 (National Center for Advancing Translational Sciences (NCATS), 2012).
Inconclusive results are not listed. A call without a number means that no potency is given here. Active and inactive are the calls of the source. Calls follow the shape of the dose curve; as a rule, active = well fitted inhibition curve with a large enough effect; inconclusive = small, poorly fitted or top-dose-only effect; inactive = no such curve, though single readings can be large or run the other way.

The compounds below were run against Tumor susceptibility gene 101 protein (Homo sapiens) (UniProt Q99816) (assay: qHTS Assay for Iinhibitors of HIV-1 Budding by Blocking the Interaction of PTAP/TSG101: Hit Validation in TR assay). Details: Tsg101 binding domain + Texas Red-labeled PTAP peptide, fluorescence polarization, 20 min; series mostly up to 57.5 µM.
Tumor susceptibility gene 101 protein (Homo sapiens), sequence (Q99816 whole entry, looked up, the tested form may be a part): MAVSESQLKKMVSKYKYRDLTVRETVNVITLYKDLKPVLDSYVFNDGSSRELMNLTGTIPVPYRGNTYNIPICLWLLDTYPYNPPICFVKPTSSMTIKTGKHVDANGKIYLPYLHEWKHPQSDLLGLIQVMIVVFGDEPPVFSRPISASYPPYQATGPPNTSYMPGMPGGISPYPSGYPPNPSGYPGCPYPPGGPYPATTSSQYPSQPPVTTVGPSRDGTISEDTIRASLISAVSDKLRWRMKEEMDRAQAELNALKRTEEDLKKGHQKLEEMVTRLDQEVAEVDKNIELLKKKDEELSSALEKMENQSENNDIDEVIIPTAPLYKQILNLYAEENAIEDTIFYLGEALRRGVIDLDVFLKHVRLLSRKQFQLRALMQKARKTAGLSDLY
Outline: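 Texas Red-PTAP peptide (50 nM) binding to Tsg101 binding domain (10 uM), both final, in pH 7.5 HEPES buffer, read as polarization after 20 min at room temperature; compounds pinned before peptide addition.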
Potency is read from the fitted curve at half-maximal effect.

Compound	Potency
CN(C)c1ccc(N=Cc2nc(-c3ccccc3)oc2O)cc1	inactive
Cc1cc2nc3c(=O)n(Cc4ccccc4)c(=O)[nH]c3nc2cc1N	inactive
Cc1cc([N+](=O)[O-])ccc1-c1ccc(/C=N/NC(=O)Cc2ccccc2)o1	inactive
COc1cccc(C2C3CN(C)CC=C3C(C#N)=C(N)C2(C#N)C#N)c1OC (stereo not drawn)	inactive
C/C(=N/NC(=O)c1ccncc1)c1cc2ccc(O)cc2oc1=O	inactive
CC(=O)N/N=C/c1cc(C(C)C)cc(/C=N/NC(C)=O)c1O	inactive
CC(=O)Nc1ccc(N=Cc2c(O)c(C(=O)Nc3ccccc3)cc3ccccc23)cc1	inactive
Cc1nn(C)c(C)c1N1C(=O)c2cccc3c(N)ccc(c23)C1=O	inactive
CCCCN(C)C1=CC2=CC(=C(C#N)C#N)CCC2CC1 (stereo not drawn)	inactive
COc1ccc(-c2cc(C(F)(F)F)c3c(N)c(C(=O)NCCSC)sc3n2)cc1	inactive
CCCCOc1ccc(C2OC34CCCCC3C(C#N)(C#N)C2(C#N)C(=N)O4)cc1 (stereo not drawn)	inactive
COc1ccc(OC)c(NC(=O)CCN2CC(C)CC(C)C2)c1 (stereo not drawn)	inactive
Cc1ccccc1C1CC(=O)Oc2cc(O)ccc21 (stereo not drawn)	inactive
Cc1cc(-c2cccs2)c2c(N)c(C(=O)c3ccc4c(c3)OCO4)sc2n1	inactive
Cn1nc([N+](=O)[O-])c(C(C#N)c2nc3ccccc3n2C)c(Cl)c1=O (stereo not drawn)	inactive
C=CCOc1ccc(C2C(C(=O)c3cccs3)=C(O)C(=O)N2c2nnc(C)s2)cc1 (stereo not drawn)	inactive
CC1CCN(Cc2c(O)ccc3c2O/C(=C\c2ccco2)C3=O)CC1	inactive
Nc1c(C(=O)C2CC2)sc2nc(-c3ccccc3)cc(C(F)(F)F)c12	inactive
CCOc1ccc(-c2nn(-c3ccccc3)cc2/C=C2\SC(=S)N(C3CCS(=O)(=O)C3)C2=O)cc1 (stereo not drawn)	inactive

Compound	Potency
O=C(NCc1cccc(C(F)(F)F)c1)c1cccc2c1C(=O)c1ccc(N3CCC(Cc4ccccc4)CC3)cc1S2(=O)=O	inactive
COC(=O)c1cc(N2CCN(C)CC2)nc2ccccc12	inactive
O=C(O)CCNc1ccc(NCCC(=O)O)c2c1C(=O)c1ccccc1C2=O	inactive
O=c1[nH]nc(-c2ccc(F)cc2)cc1Cc1ccc(F)cc1	inactive
Cn1c(=O)c(Nc2ccc(Cl)cc2)c2c3c(cccc31)C(=O)c1ccccc1-2	inactive
Cc1cc(=O)oc2ccc(OC(=O)CN3C(=O)c4cccc([N+](=O)[O-])c4C3=O)cc12	inactive
CN(C)c1ccc(/C=C2\SC(=O)N(CC(O)Cn3c4ccccc4c4ccccc43)C2=O)cc1 (stereo not drawn)	inactive
CCCn1nc(-c2ccccc2)c2nc3ccccc3nc21	inactive
Cc1cc2nc3c(=O)n(C4CCCCC4)c(=O)[nH]c3nc2cc1N	inactive
c1ccc2c(c1)CCCN2Cc1nnnn1CC1CCCO1 (stereo not drawn)	18.3 µM (active)
Nc1c(C(=O)O)sc2nc(-c3ccccc3)cc(-c3ccc(Cl)cc3)c12	inactive
O=C1CCNc2ccc(-c3ccccc3)cc21	inactive
N#C/C(=C\C=C\c1ccccc1)c1nc(-c2ccc3c(c2)OCO3)cs1	inactive
COc1cc(OC)c(-c2cc(C(=O)O)ccc2OC)c(OC)c1	inactive
O=Cc1ccc2noc(-c3ccc(F)cc3)c2c1	inactive
CC1C2C(C)N(C)C(=O)N(C)C2N(C)C(=O)N1C (stereo not drawn)	inactive
COC(=O)CN1C(=S)N(c2ccc(OC)cc2)C(=O)/C1=C/c1ccc(N2CCOCC2)cc1	inactive
CCCn1c(=N)c(S(=O)(=O)c2ccccc2)cc2c(=O)n3cccc(C)c3nc21	inactive
Oc1ccc2ccccc2c1N=Nc1nccs1	inactive
